Screens: PubChem, SRMLSC
In the library only some 6.5% were active in any assay of this set; here they are far more common.
NADH coupling – inhibitors of enzymes used to reach an NAD/NADH endpoint | coupled PK/LDH NADH assays, four targets | IC50, µM (titrated, usually from 10 µM) | 65,000 tested, 0.02% active;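 active means single-dose screening hits from any of four coupled enzyme assays that gave an IC50 when retested across doses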;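 further: the DPM-DC format reads NADH fluorescence rather than 340 nm absorbance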
DPM-DC inhibit – inhibitors of Streptococcus pneumoniae diphosphomevalonate decarboxylase. purified DPM-DC, PK/LDH coupled NADH fluorescence. calls only at 10 µM. 65,000 tested, 0.49% active. AID 556;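 active means the 320 compounds with the highest percent inhibition in the single-dose primary screen, excluding strongly autofluorescent ones, cut at about 32% in these data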;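 further: kinetic rate of NADH fluorescence loss reporting ADP formed by the decarboxylase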
Spn PMK inh – inhibitors of Streptococcus pneumoniae phosphomevalonate kinase; purified PMK, PK/LDH-coupled NADH absorbance 340 nm; inhibition, % at 10 µM; 65,000 tested, 0.49% active; AID 539;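 active means top-ranked compounds by inhibition in the single 10 µM screen, taking a fixed number of the strongest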
A340 absorber – compounds absorbing at 340 nm | compound absorbance at 340 nm, fold over control | fold change at 10 µM | 65,000 tested, under 10 active | AID 708;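 active means at 10 µM dose, initial 340 nm absorbance at least 2 fold that of control wells; inactive means change under 2 fold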;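 further: initial absorbance extrapolated from kinetic A340 decline of NADH oxidation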
Spn MK inh – inhibitors of Streptococcus pneumoniae mevalonate kinase; inhibition, % at 10 µM; 65,000 tested, 0.48% active; AID 555; purified MK, PK/LDH-coupled NADH absorbance 340 nm;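 active means ranked among the strongest by inhibition in the single 10 µM screen, a fixed top-ranked set picked for dose follow-up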
Autofluor 339 – intrinsic fluorescence of library compounds, ex339/em460 – biochemical, MLSMR library, data from DPM-DC assay, artefact control, profiling panel. compound autofluorescence, ex339/em460 nm, NADH buffer; active compounds read high; 1 = no-compound wells, NADH background. fluorescence fold increase at 10 µM. 65,000 tested, 5.5% active. AID 709;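 active means at 10 µM, mean starting fluorescence two-fold or more over control wells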;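 further: signal is the first read of a kinetic run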
Numbers stand for hits; n = inactive; x = no result given; + = active, no number.

SMILES	NADH coupling	DPM-DC inhibit	Spn PMK inh	A340 absorber	Spn MK inh	Autofluor 339
CCCCn1c(SCC(=O)Nc2cc(C)on2)nc2ccccc2c1=O	n	n	n	n	n	n
Cc1cc(-c2ccccc2)c(C#N)c(N)n1	n	x	n	n	n	2.41
COc1ccc2cc3cc(C(=O)NCC4COc5ccccc5O4)oc3nc2c1 (stereo unspecified)	n	x	n	n	n	5
N#Cc1nc(-c2ccccc2Cl)oc1NCc1ccco1	n	n	n	n	n	n
Cc1occc1C(=O)Nc1cc(C(F)(F)F)ccc1Cl	n	n	n	n	n	n
CCCCCCOC(=O)C(C#N)c1nc2ccccc2nc1N1CCN(CC)CC1 (stereo unspecified)	n	n	n	n	n	n
COc1ccccc1-c1cc(C2CC2)nc(N)c1C#N	n	x	n	n	n	2.1
O=C(CSc1nc(-c2ccccc2)cs1)N1CCN(C(=O)c2ccco2)CC1	n	n	29.0	n	n	n
COc1ccc(C2C=C(c3ccc(Cl)cc3)Nc3nc(NC(C)=O)nn32)cc1 (stereo unspecified)	n	x	n	n	n	2.34
CCOC(=O)c1c(C)[nH]c(C)c1C(=O)COC(=O)CCOc1ccccc1OC	n	n	n	n	n	n
CCc1cc2c3c(c(=O)oc2cc1OC)CCCC3	n	x	n	n	n	3.8
C=CCNC(=O)C1CCCN(S(C)(=O)=O)C1 (stereo unspecified)	n	n	28.0	n	n	n
O=C(CCCCCn1c(=O)[nH]c2ccccc2c1=O)NCCCN1CCN(c2ccccc2F)CC1	n	n	n	n	n	n
COc1ccc(NC(=O)N(C2CCCCC2)C(C)c2ccco2)c(OC)c1 (stereo unspecified)	n	n	26.0	n	n	n
Cc1ccc2cc(C#N)c(SCC(=O)NCc3ccco3)nc2c1	n	n	n	n	n	n
CC(=O)Nc1c(-c2ccc(F)cc2)nc2ccccn12	n	x	n	n	n	n
CCOC(=O)c1[nH]c2ccc(OC)cc2c1NC(C)=O	n	x	n	n	n	3.5
CCNc1nc(C)c2cc(Br)c(=O)n(CC)c2n1	n	x	n	n	n	2.08
Cc1ccc(N=c2oc3cc(O)ccc3cc2C(N)=O)cc1	n	n	n	n	n	2.2
CC1=CC2=NC(=O)CC(C)(C(=O)N(CC(=O)NC(C)(C)C)C3CCCC3)N2C=C1 (stereo unspecified)	n	x	n	n	n	3.8
COc1ccc(C2=CC(c3ccc(F)cc3)n3nnnc3N2)cc1 (stereo unspecified)	n	n	n	n	n	n
CC(=O)c1cccc(NC(=O)C2CCCC2)c1	n	n	n	n	n	n
N#Cc1cc(N)c(Nc2ccccc2)cc1C#N	n	n	n	n	n	3.5
Cc1nc2nc(-c3cccnc3)nn2c(C)c1Cl	n	n	n	n	n	n
CC1Cc2nc(SCC(=O)Nc3ccc4c(c3)OCO4)n(CCc3ccccc3)c(=O)c2S1 (stereo unspecified)	n	+	n	n	n	n
SMILES	NADH coupling	DPM-DC inhibit	Spn PMK inh	A340 absorber	Spn MK inh	Autofluor 339
Nc1ccc(C(=O)c2ccc3c(c2)OCCO3)cc1N	n	n	n	n	n	n
COc1ccccc1-c1nc(C(N)=O)c2[nH]c(=O)n(-c3cccc(C)c3)c2n1	n	+	n	n	n	3.85
Cc1cc(N2CCC(N(C)C3CCCC3)CC2)nc2cc(O)ccc12	n	x	n	n	n	2.17
Cc1cc2n(n1)C(c1ccc3c(c1)OCO3)Nc1ccccc1-2 (stereo unspecified)	n	n	n	n	n	2.28
CCOCCCn1c(=S)[nH]c2cc(C(=O)N3CCOCC3)ccc2c1=O	n	n	n	n	n	n
Cc1nc2oc3c(NCc4ccccc4)ncnc3c2c2c1COC(C)(C)C2	n	n	n	n	n	2.5
O=C(NCCCn1ccnc1)C1c2ccccc2Oc2ccccc21	n	n	n	n	n	n
OCc1nnn(-c2cccc(C(F)(F)F)c2)c1CO	n	n	n	n	n	n
CCOc1cc(S(=O)(=O)NCCc2cccc(C)c2)c(OCC)cc1-n1cnnn1	n	x	n	n	n	3.7
O=c1c2ccccc2nc(-c2ccccc2)n1CCN1CCOCC1	n	n	n	n	n	n
CC(=O)Nn1cc2c(c1-c1ccccc1)c(=O)n(C)c(=O)n2C	n	n	n	n	n	n
CCN(CC)CCSc1nc(O)c(C(C)C)c(=O)[nH]1	n	n	25	n	n	n
COc1cccc(C(c2sc3nc(C)nn3c2O)N2CCc3ccccc3C2)c1 (stereo unspecified)	n	n	n	n	n	n
COc1ccc2cc(C#N)c(NC(C)C)nc2c1	n	x	n	n	n	2.65
C=CCn1c(SCC(=O)/C(C#N)=C(\C)N)nnc1C1CCCCC1	n	n	n	n	n	n
CCOC(=O)C(O)(CCC(O)(C(=O)OCC)C(=O)OCC)C(=O)OCC	n	n	n	n	n	n
C=CCn1c(COc2ccccc2)nnc1SCC(=O)O	n	n	n	n	n	n
CCN1C(=O)c2cccc3c(S(=O)(=O)NCCCN4CCOCC4)ccc1c23	n	n	n	n	n	3.9
CN1c2ccccc2-c2nc3ccccc3n2C1c1ccccn1 (stereo unspecified)	n	x	n	n	n	2.2
CNC(=O)c1ccsc1NC(=O)c1ccc(Cl)s1	n	n	n	n	n	n
Cc1ccc2cc3c(NC(=O)c4ccco4)nn(CC(C)C)c3nc2c1	n	x	n	n	n	3.9
CC(=O)N1CCC2(CC1)CC(=O)c1cc(OCC(=O)NCc3ccc(C)cc3)ccc1O2	n	x	n	n	n	3.48
Cc1ccc2cc(C#N)c(NCCNC(=O)C3CCC3)nc2c1C	n	n	n	n	n	3.12
O=C(O)COCc1nc2ccccc2[nH]1	n	n	n	n	n	n
COc1cc(S(=O)(=O)N2CCCC3(CCCCC3)C2)ccc1-n1cnnn1	n	n	n	n	n	2.84
N#Cc1nc(-c2ccc(Cl)cc2)oc1NCc1cccc2c1OCO2	n	x	n	n	n	3.75
O=C1NC(c2ccccc2Cl)Nc2ccccc21 (stereo unspecified)	n	x	n	n	n	5
CCOc1cc(C(=O)N(C)Cc2cc3cc(OC)ccc3[nH]c2=O)cc(OCC)c1OCC	n	n	n	n	n	n
COc1ccc(OC)c(NC(=O)C2C3C=CC(C3)C2C(=O)NCc2ccccn2)c1 (stereo unspecified)	n	n	n	n	n	n
CCCN(Cc1cc2cc(OC)ccc2[nH]c1=O)C(=O)c1ccncc1	n	n	n	n	n	n
